In PubChem BioAssay (Tox21):
Where “and” joins values, the source holds several entries; their conditions need not be identical. Identical values can stand only once. Inconclusive results are not listed. Calls of active or inactive are those of the source. Unless noted, calls follow the shape of the dose curve; as a rule, active = well fitted curve in the direction sought with a large enough effect in the repeat runs; inconclusive = weak or mixed curves; inactive = no such curve, though single readings can be large; an effect the other way counts as inactive or inconclusive.

Tests used:
[1] = qHTS assay to identify small molecule agonists of H2AX (AID 1224845; active = well fitted activation curve with a large enough effect in the signal ratio in the repeat runs, not every such curve was filed as active; the % refers to the signal ratio)
Procedure, shortened: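 Wild-type CHO-K1 cells, plated overnight, exposed 3hr at 37C to 15 concentrations (0.76% DMSO final). Lysed, then HTRF anti-pH2AX (S139) cryptate and anti-H2AX-d2 antibodies, 24 hr room temperature; 665/620 nm emission read.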

[2] = qHTS assay to identify small molecule agonists of the hypoxia (HIF-1) signaling pathway (AID 1224846; active = well fitted activation curve with a large enough effect in the signal ratio in the repeat runs, not every such curve was filed as active; the % refers to the signal ratio)
Procedure, shortened: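 Reporter induction in HRE-bla ME-180 cells is taken as agonism: cells sit 5 hrs after plating, receive compounds or DMSO only, incubate 17 hrs at 37C under 5% CO2, and are loaded with CCF4-AM for beta-lactamase FRET measurement.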

[3] = qHTS assay to identify small molecule agonists of H2AX - cell viability counter screen (AID 1224847; calls by dose curve; also: top concentration of the series differs between compounds; nearly all actives have a fitted effect of over 30% in size)
Procedure, shortened: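 Compounds tested at 15 concentrations were incubated 3 hr at 37C with wild-type CHO-K1 cells; cellular ATP-based luminescence (CellTiter-Glo) indicated viability.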

[4] = qHTS assay to identify small molecule antagonists of the estrogen related receptor (ERR) signaling pathway from Tox21 library (AID 1224848); also: nearly all actives have a fitted effect of over 50% in size
Procedure, shortened: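 Compounds dissolved in DMSO are pin-transferred onto ERR reporter cells (2,000 per well) that have settled for 6 h at 37 C. Plates then incubate 18 h at 37 C before ONE-Glo luciferase reagent and a luminescence read 30 min later.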

[5] = qHTS assay to identify small molecule agonists of the estrogen related receptor (ERR) signaling pathway from Tox21 library (AID 1224849; calls by dose curve; also: nearly all actives have a fitted effect of over 15% in size); conditions: ERR reporter cell line, ONE-Glo luciferase, 18 h
Procedure, shortened: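 Tox21 compounds tested for ERR agonism in an NTP reporter cell line: 18 h treatment at 37 C, then ONE-Glo luminescence.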

[6] = qHTS RealTime-Glo MT Cell Viability Assay in HepG2 cells - 24 hour (AID 1224867); also: nearly all actives have a fitted effect of over 50% in size
Procedure, shortened: (§1)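 Tox21 10K library screened in qHTS format on HepG2 cells carrying RealTime-Glo reagents. Compounds were added after a 5 h preincubation, and the luminescent signal from continuous culture was measured repeatedly during 40 h treatment.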

[7] = qHTS RealTime-Glo MT Cell Viability Assay in HEK293 cells - 32 hour (AID 1224868); also: top concentration of the series differs between compounds; nearly all actives have a fitted effect of over 50% in size
Procedure, shortened: (§2)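 Luminescence generated by NanoLuc from substrate produced by living HEK293 cells served as the viability signal. Each value reflects the reading at its stated time point during continuous 40 h compound exposure at 37 C.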

[8] = A CellTox Green Cytotoxicity Assay to monitor cytotoxicity in HEK293 cells - 0 hour (AID 1224869); also: nearly all actives have a fitted effect of over 50% in size
Procedure, shortened: (§3)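 Tox21 screen in HEK293: membrane-impermeant cyanine dye fluoresces on binding dead-cell DNA; compound pinned 5 h post-seeding, plates held at 37 C, signal read repeatedly through 40 h.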

[9] = qHTS RealTime-Glo MT Cell Viability Assay in HepG2 cells - 40 hour (AID 1224870); also: nearly all actives have a fitted effect of over 50% in size
Procedure, shortened: (§4)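 HepG2 cells (600/well) mixed with RealTime-Glo MT reagent, settled 5 h at 37 C/5% CO2 before compound addition. Nonlytic NanoLuc luminescence from viable-cell prosubstrate reduction read repeatedly during 40 h treatment at 37 C.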

[10] = A CellTox Green Cytotoxicity Assay to monitor cytotoxicity in HEK293 cells - 40 hour (AID 1224871); also: nearly all actives have a fitted effect of over 45% in size
Procedure, shortened: as §3

[11] = qHTS RealTime-Glo MT Cell Viability Assay in HEK293 cells - 16 hour (AID 1224872)
Procedure, shortened: as §2

[12] = qHTS RealTime-Glo MT Cell Viability Assay in HepG2 cells - 8 hour (AID 1224873); also: nearly all actives have a fitted effect of over 55% in size
Procedure, shortened: as §4

[13] = qHTS RealTime-Glo MT Cell Viability Assay in HEK293 cells - 40 hour (AID 1224874); conditions: RealTime-Glo luminescence; max response: hits give low values; also: nearly all actives have a fitted effect of over 50% in size
Procedure, shortened: (§5)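 HEK293 + NanoLuc + prosubstrate, 600 cells/well; 5 h, 37 C/5% CO2; compound 23 nL in DMSO by pintool; 37 C; luminescence read at 0, 8, 16, 24, 32 and 40 h time points.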

[14] = A CellTox Green Cytotoxicity Assay to monitor cytotoxicity in HEK293 cells - 24 hour (AID 1224875); also: nearly all actives have a fitted effect of over 45% in size
Procedure, shortened: as §3

[15] = A CellTox Green Cytotoxicity Assay to monitor cytotoxicity in HepG2 cells - 16 hour (AID 1224876); also: nearly all actives have a fitted effect of over 45% in size
Procedure, shortened: (§6)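 Measurements at 0, 8, 16, 24, 32 and 40 h of treatment captured CellTox Green fluorescence in HepG2 cells that had been co-plated with reagent and preincubated 5 h at 37 C/5% CO2.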

[16] = qHTS RealTime-Glo MT Cell Viability Assay in HepG2 cells - 32 hour (AID 1224877); also: nearly all actives have a fitted effect of over 55% in size
Procedure, shortened: as §1

[17] = A CellTox Green Cytotoxicity Assay to monitor cytotoxicity in HepG2 cells - 24 hour (AID 1224878); also: nearly all actives have a fitted effect of over 45% in size
Procedure, shortened: as §6

[18] = A CellTox Green Cytotoxicity Assay to monitor cytotoxicity in HepG2 cells - 40 hour (AID 1224879); also: nearly all actives have a fitted effect of over 40% in size
Procedure, shortened: as §6

[19] = qHTS RealTime-Glo MT Cell Viability Assay in HEK293 cells - 0 hour (AID 1224880)
Procedure, shortened: as §5

[20] = A CellTox Green Cytotoxicity Assay to monitor cytotoxicity in HEK293 cells - 32 hour (AID 1224881); also: nearly all actives have a fitted effect of over 40% in size
Procedure, shortened: as §3
% is scaled to controls: 0 for no effect and ±100 for the full control effect.

CCCCC(CC)COC(=O)c1ccc(C(=O)OCC(CC)CCCC)cc1 (configuration not stated)
inactive: Potency [1] | outcome [2] | Potency [3] | Potency [4] | activity change, positive = activation ([5]; at 92.4 µM (top of the series)) -0.0437% | Potency [6] | Potency [7] | Potency [8] | Potency [9] | Potency [10] | Potency [11] | Potency [12] | max response [13] 10.3% and 17.5% | Potency [14] | Potency [15] | Potency [16] | Potency [17] | Potency [18] | Potency [19] | Potency [20]

COC(=O)OC
inactive: Potency [1] | outcome [2] | Potency [3] | Potency [4] | activity change, positive = activation ([5]; at 92.4 µM (top of the series)) 8.59% and 5.73% | Potency [6] | Potency [7] | Potency [8] | Potency [9] | Potency [10] | Potency [11] | max response [13] 8.45% and 1.69% | Potency [15] | Potency [16] | Potency [17] | Potency [18] | Potency [19] | Potency [20]

CCCCCCCCCCCCCC(=O)O
inactive: Potency [1] | outcome [2] | Potency [3] | Potency [4] | activity change, positive = activation ([5]; at 92.4 µM (top of the series)) -1.8% and -13.1% | Potency [6] | Potency [7] | Potency [8] | Potency [9] | Potency [10] | Potency [11] | Potency [12] | max response [13] -22.5% and -9.69% | Potency [14] | Potency [15] | Potency [16] | Potency [17] | Potency [18] | Potency [19] | Potency [20]

CC(=O)Nc1ccc(CC(=O)O)cc1
inactive: Potency [1] | outcome [2] | Potency [3] | Potency [4] | activity change, positive = activation ([5]; at 42.5 µM (top of the series)) -1.58% | activity change, positive = activation ([5]; at 92.4 µM (top of the series)) 9.59% | Potency [6] | Potency [7] | Potency [8] | Potency [9] | Potency [10] | Potency [11] | Potency [12] | max response [13] -18.8% and 1.34% | Potency [15] | Potency [16] | Potency [17] | Potency [18] | Potency [19] | Potency [20]

NC1CCCCC1N (configuration not stated)
inactive: Potency [1] | outcome [2] | Potency [3] | Potency [4] | activity change, positive = activation ([5]; at 92.4 µM (top of the series)) 1.49% and 5.92% | Potency [6] | Potency [7] | Potency [8] | Potency [9] | Potency [10] | Potency [11] | max response [13] -12.3% and -1.05% | Potency [14] | Potency [15] | Potency [16] | Potency [17] | Potency [18] | Potency [19] | Potency [20]
